Screening results (PubChem)
VDR inh = Inhibitors of the vitamin D receptor (VDR): qHTS; Vitamin D3 receptor (Homo sapiens), P11473; VDR-SRC2-3 peptide fluorescence polarization, 2 h; Potency, µM, for the others: max response, negative = inhibition, most hits filed as inhibitors; hit rate 0.93% among 400,000; note: % is set by controls: 0 for no effect and ±100 for the full control effect
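Reagent solutions, kept cold and dark, are dispensed first; compounds are then pinned in at 23 nl, plates briefly spun, and incubated 2 h at ambient temperature. Inhibition of VDR–SRC2-3 peptide binding is read by fluorescence polarization.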
PLK1 PBD inh = qHTS for Inhibitors of PLK1-PDB (polo-like kinase 1 - polo-box domain): Primary Screen. AID 720504, 2013. Plk1 PBD binding of FITC phosphopeptide, fluorescence polarization. Serine/threonine-protein kinase PLK1 (Homo sapiens), P53350. Potency, µM, inactives show max response, negative = inhibition, usual class: inhibitors. hit rate 2.8% among 360,000; note: series mostly up to about 57 µM; % is set by controls: 0 for no effect and ±100 for the full control effect; nearly all actives have a fitted effect of over 65% in size
JMJD2A Tudor inh = qHTS Assay for Inhibitors of JMJD2A-Tudor Domain; AID 504339, 2011; hit rate 4.4% among 390,000; Potency, µM (doses to about 114 µM), inactives show at the top dose activity change, negative = inhibition, hits mostly inhibitors; AlphaScreen JMJD2A-Tudor / H3K4me3 peptide binding; note: % is set by controls: 0 for no effect and ±100 for the full control effect; nearly all actives have a fitted effect of over 50% in size
G9a inh = qHTS Assay for Inhibitors of Histone Lysine Methyltransferase G9a; hit rate 8.8% among 350,000; G9a H3K9 monomethylation, AlphaScreen, 2 h; Potency, µM (series often up to 102 µM), without a hit: at the top dose activity, negative = inhibition, hits mostly inhibitors; Histone-lysine N-methyltransferase EHMT2 (Homo sapiens), Q96KQ7; note: % is set by controls: 0 for no effect and ±100 for the full control effect; nearly all actives have a fitted effect of over 75% in size
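Methyltransferase reactions run at room temperature for 2 h (20 nM enzyme, 500 nM biotin-H3K9 peptide, 20 uM SAM) after a 15 min compound preincubation; product detected by AlphaScreen beads and anti-H3K9me1 antibody.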
BAZ2B inh = qHTS Assay for Inhibitors of BAZ2B | Potency, µM (series often up to 114 µM), for inactives: at the highest dose activity change, negative = inhibition, usual class: inhibitors | AlphaScreen BAZ2B-H3K14Ac peptide displacement | hit rate 4.4% among 360,000 | Bromodomain adjacent to zinc finger domain protein 2B (Homo sapiens), Q9UIF8; note: % is set by controls: 0 for no effect and ±100 for the full control effect; nearly all actives have a fitted effect of over 60% in size
Target sequence (Q9UIF8 whole entry, looked up, the tested form may be a part): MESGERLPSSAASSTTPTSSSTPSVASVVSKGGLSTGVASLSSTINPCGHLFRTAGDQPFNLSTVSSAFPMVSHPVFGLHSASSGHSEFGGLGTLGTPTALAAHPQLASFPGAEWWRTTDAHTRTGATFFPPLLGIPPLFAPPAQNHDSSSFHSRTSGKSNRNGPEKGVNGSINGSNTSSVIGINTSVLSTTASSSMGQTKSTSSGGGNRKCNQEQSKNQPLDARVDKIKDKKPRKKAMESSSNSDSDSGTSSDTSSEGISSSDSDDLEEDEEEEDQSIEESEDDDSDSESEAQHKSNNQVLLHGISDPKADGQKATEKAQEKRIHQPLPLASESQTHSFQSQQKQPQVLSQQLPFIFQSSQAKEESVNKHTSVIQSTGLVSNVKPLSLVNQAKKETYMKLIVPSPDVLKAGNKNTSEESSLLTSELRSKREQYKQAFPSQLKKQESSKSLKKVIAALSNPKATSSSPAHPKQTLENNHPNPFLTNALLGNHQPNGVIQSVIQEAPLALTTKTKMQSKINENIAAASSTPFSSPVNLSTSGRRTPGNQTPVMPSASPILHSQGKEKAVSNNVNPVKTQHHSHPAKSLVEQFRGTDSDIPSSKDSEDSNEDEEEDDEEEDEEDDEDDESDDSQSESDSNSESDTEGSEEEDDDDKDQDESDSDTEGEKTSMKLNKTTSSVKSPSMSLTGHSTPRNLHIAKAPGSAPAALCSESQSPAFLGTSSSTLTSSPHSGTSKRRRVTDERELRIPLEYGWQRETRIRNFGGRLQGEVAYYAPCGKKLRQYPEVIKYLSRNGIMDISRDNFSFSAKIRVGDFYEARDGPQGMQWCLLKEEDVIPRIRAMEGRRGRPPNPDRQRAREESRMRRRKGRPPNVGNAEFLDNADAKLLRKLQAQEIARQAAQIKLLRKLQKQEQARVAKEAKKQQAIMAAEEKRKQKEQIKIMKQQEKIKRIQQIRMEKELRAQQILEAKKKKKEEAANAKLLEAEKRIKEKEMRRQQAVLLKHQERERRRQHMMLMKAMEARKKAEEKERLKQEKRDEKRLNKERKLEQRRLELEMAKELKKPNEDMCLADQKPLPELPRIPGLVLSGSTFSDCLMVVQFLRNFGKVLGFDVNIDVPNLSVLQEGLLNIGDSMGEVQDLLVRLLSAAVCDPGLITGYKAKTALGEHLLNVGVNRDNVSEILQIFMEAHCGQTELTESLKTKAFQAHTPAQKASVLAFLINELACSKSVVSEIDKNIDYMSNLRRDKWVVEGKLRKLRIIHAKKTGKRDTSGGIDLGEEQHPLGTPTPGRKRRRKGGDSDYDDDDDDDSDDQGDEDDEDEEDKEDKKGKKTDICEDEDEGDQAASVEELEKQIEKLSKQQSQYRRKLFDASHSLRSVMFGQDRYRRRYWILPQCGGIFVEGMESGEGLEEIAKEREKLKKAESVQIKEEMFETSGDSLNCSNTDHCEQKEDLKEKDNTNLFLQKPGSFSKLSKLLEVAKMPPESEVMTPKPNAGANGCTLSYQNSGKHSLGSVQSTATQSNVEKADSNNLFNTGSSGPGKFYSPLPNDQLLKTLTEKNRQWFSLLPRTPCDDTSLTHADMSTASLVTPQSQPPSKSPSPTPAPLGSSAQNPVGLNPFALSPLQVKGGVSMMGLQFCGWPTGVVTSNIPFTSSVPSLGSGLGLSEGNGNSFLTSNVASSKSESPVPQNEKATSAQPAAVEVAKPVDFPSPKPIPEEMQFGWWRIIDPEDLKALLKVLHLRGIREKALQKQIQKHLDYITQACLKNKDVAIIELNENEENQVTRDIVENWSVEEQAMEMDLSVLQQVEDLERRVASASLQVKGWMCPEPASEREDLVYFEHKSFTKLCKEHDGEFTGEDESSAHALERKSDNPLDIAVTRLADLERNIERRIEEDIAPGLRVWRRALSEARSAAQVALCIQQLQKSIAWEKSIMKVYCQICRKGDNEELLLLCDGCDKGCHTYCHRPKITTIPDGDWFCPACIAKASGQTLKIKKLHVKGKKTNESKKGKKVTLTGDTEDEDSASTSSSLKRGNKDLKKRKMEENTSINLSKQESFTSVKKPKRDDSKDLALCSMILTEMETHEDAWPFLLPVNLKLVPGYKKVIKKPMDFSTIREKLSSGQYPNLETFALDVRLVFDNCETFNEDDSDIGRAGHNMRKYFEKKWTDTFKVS
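Multi-concentration screen (max 110 uM) measuring displacement of acetylated histone H3 peptide from BAZ2B by AlphaScreen, using 50 nM protein, 50 nM peptide and 10 ug/mL streptavidin donor plus Ni-chelate acceptor beads.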
HP1b binding inh = HTS for Inhibitors of HP1-beta Chromodomain Interactions with Methylated Histone Tails | AlphaScreen HP1-beta / biotin-H3K9me3 peptide binding | Potency, µM (titrated, usually from 114 µM), for the others: at the top dose activity change, negative = inhibition, usual class: inhibitors | Chromobox protein homolog 1 (Homo sapiens), P83916 | AID 540317, 2011 | hit rate 0.56% among 390,000; note: nearly all actives have a fitted effect of over 70% in size
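HP1-beta protein (50 nM final) preincubated 30 min at room temperature with biotinylated H3(1-18)K9me3 peptide (50 nM) in PBS pH 7.4, 0.01% Tween-20, then compound added for 30 min. AlphaScreen streptavidin donor/nickel chelate acceptor beads (10 ug/mL final), 30 min dark, luminescence read.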
The depositor's hits bear a star; ? = inconclusive; . = no result shown; [ ] = another dose, or the depositor's remark. Compounds with a hit are over-represented: about 11% of the library has one in this group of screens. Calls come from the whole dose curve; as a rule, active = well fitted curve in the direction sought with a large enough effect; inconclusive = small, poorly fitted or top-dose-only effect, or another doubt; inactive = no such curve, though single readings can be large; an effect the other way counts as inactive or inconclusive. Potency is the fitted concentration of half-maximal effect.

SMILES	VDR inh	PLK1 PBD inh	JMJD2A Tudor inh	G9a inh	BAZ2B inh	HP1b binding inh
C#CCOCCOCCOCCNc1nc(N2CCN(C(=O)CCCCCCCCCCNC(=O)Cn3cc(C[C@@H](C)O)nn3)CC2)nc(N2CCN(C(=O)CCCCCCCCCCNC(=O)[C@H](CO)n3cc(CCCSC)nn3)CC2)n1	-22%	-8%	-3%	-8%[2.33 µM]	7%	67%
O=C(c1ccc(Cl)cc1)N(Cc1ccco1)Cc1ccco1	-3%	.	-29%	-46%[59 µM]	?	2%
COC(=O)c1ccc2nc(-c3ccc(F)cc3)c(Cc3ccccc3C(F)(F)F)n2c1	.	2%	.	.	.	.
CCCCCCn1cc(CN2CC(N3CCCC3)CS2(=O)=O)nn1 (stereo not drawn)	.	-2%	.	.	.	.
CCN(c1ccccc1)S(=O)(=O)c1ccc(OC)c(OC)c1	-13%	-3%	-1%	-3%[59 µM]	2%	15%
C=CCn1c(-c2csc(-c3ccc(OC)c(OC)c3)n2)n[nH]c1=S	4%	-15%	7.9µM*	2.2µM*	-8%	24%
OCCCn1c(-c2ccc(F)cc2)csc1=Nc1ccc(F)cc1	-7%	.	40µM*	16µM*	45µM*	?
CCOC(=O)c1c(C)[nH]c(C(=O)OC)c1CCC(=O)OC	-2%	5%	-15%	-39%[12.7 µM]	?	4%
CC[N+](CC)(CC#Cc1ccccc1)CC(=O)c1ccc(Cl)cc1	19%	-3%	-23%	7.1µM*	-7%	11%
CCOc1cccc(C(=O)NC(=S)Nc2ccc(Cl)cc2C(=O)O)c1	?	5.3µM*	?	40µM*	-7%	?
O=C(CCCn1c(=S)[nH]c2ccsc2c1=O)Nc1ccc(F)cc1	.	-20%	.	.	.	.
COc1ccc(C2=NOC3(CC(=O)N(c4ccc(F)cc4)C3=O)C2)cc1 (stereo not drawn)	18%	-8%	-14%	50µM*	-19%	29%
Cc1nnc(N/N=C/c2ccc(-c3ccccc3F)o2)n1N	5%	-16%	-23%	40µM*	-1%	4%
O=C(c1cc2ccccc2oc1=O)N1CCN(c2ccc(F)cc2)CC1	-12%	.	-9%	-2%[59 µM]	-1%[57.1 µM]	34%
Cc1c(N=C2C=CC(=O)c3ccccc32)c(=O)n(-c2ccccc2)n1C	?	19µM*	45µM*	35µM*	28µM*	10µM*
Cc1ccc(OCC(O)CN2CCN(Cc3ccc4c(c3)OCO4)CC2)cc1C (stereo not drawn)	-6%	-2%	-21%	-15%[59 µM]	?	9%
Nc1ccc2nc(CCCO)[nH]c2c1	17%	3%	-10%	28µM*	50µM*	34%
Cc1nn(-c2ccccc2)c2c1C(c1c(C)[nH]c(C#N)c1C)C(C#N)=C(N)O2 (stereo not drawn)	3%	-10%	?	-6%[12.7 µM]	?	-2%
Cc1cccc(-n2cnc3cc([N+](=O)[O-])ccc32)c1	-20%	17µM*	-21%	11µM*	?	-24%
CC(=O)NC(c1ccccc1)c1nc(-c2cncnc2)cs1 (stereo not drawn)	.	-10%	.	.	.	.
O=C(Nc1cc(Cl)ccc1Cl)c1cc([N+](=O)[O-])cc(Br)c1O	79µM*	.	56µM*	.	.	-23%
COc1ccc(-c2cc(-c3ccc(C)cc3)nc3c2COc2ccccc2-3)cc1	-6%	.	8%	3%[59 µM]	-13%	35%
Cc1c(NC(=O)CN(c2ccccc2)S(=O)(=O)c2ccc(F)cc2)c(=O)n(-c2ccccc2)n1C	-5%	0%	-3%	.	-11%	18%
Cc1ccccc1NC(=O)CSc1ccc(-c2ccc(-n3cccn3)cc2)nn1	-3%	1%	-15%	18%[59 µM]	1%	3%
O=C(Cc1ccccc1)Nc1ccc(Cl)cn1	1%	-25%	-3%	14%	-12%	37%
SMILES	VDR inh	PLK1 PBD inh	JMJD2A Tudor inh	G9a inh	BAZ2B inh	HP1b binding inh
CC(C)(C)OC(=O)N1CCCC1C(=O)NC1COC2CC(n3ccc(=O)[nH]c3=O)OC12 (stereo not drawn)	-11%	.	-10%	.	.	50%
COc1ccccc1C(=O)NCC(c1ccco1)N1CCc2ccccc21 (stereo not drawn)	5%	-7%	?	50µM*	50µM*	5%
CCCS(=O)(=O)N1CCN(CC2CC3C=CC2C3)CC1 (stereo not drawn)	-13%	-16%	-28%[11.4 µM]	5.6µM*	50µM*	?
CCOc1ccc(NC(=O)CN2CCc3cc4c(cc3C2)OCCCO4)cc1OCC	-25%	30µM*	?	10%	-1%	-6%
Cc1cccc(/N=C2/NC(=O)C(Cc3ccccc3)S2)n1 (stereo not drawn)	?	30µM*	-13%[11.4 µM]	20%	-12%	12%
COc1ccc(NC(=S)Nn2cnnc2)c(OC)c1	?	21µM*	?	5µM*	?	?
CCOC(=O)C1=C(C)N=C2c3ccccc3C(=O)C2C1c1ccc(Cl)cc1 (stereo not drawn)	-11%	-8%	40µM*	40µM*	13µM*	?
NS(=O)(=O)c1ccc(NC(=O)c2c(Cl)cccc2Cl)cc1	-9%	21µM*	28µM*	1%[0.501 µM]	5%	-7%
Cc1ccc(NC(=O)CCC(=O)NNS(=O)(=O)c2ccccc2)cc1C	?	27µM*	?	-1%[59 µM]	-2%	?
Cc1ccc2[nH]c(=O)c(Cc3ccccc3)c(O)c2c1	2%	-7%	-3%[11.4 µM]	8.9µM*	?	44%
CCOc1ccc(CNS(=O)(=O)c2ccc3[nH]c4c(c3c2)CCCC4)cc1OC	-15%	.	?	?	45µM*	?
COc1ccc2cc(C(=O)C3CCCN(C(=O)C4=NN(C)C(=O)CC4)C3)ccc2c1 (stereo not drawn)	-7%	-1%	-13%	-2%	-3%	42%
Cn1cccc1C(=S)N1CCOCC1	-9%	?	-11%	?	9%	-15%
CCNc1nc(NCC)nc(C(=O)OCCO)n1	-14%	-6%	35µM*	40µM*	25µM*	42%
COc1cccc(NC(=O)c2ccc(-n3cnnn3)cc2)c1	-7%	-1%	4%	24%	-17%	13%
